Nrf2 ARE act: Nrf2 pathway activation; AREc32 ARE-luciferase reporter (MCF7-derived line), luminescence, 24 h; hit rate 0.31% among 410,000; Potency, µM (doses to about 46.1 µM), for inactives: at the highest dose activation, actives largely listed as activators; AID 624171; note: potency is the fitted concentration of half-maximal effect; % of control where 0% means no effect; nearly all actives have a fitted effect of over 65% in size
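ARE-driven firefly luciferase activity in AREc32 cells measured after a 24 hr compound exposure at 37 deg C, using Steady-Glo reagent and a 30 min room-temperature hold.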
Giardia killer: kills Giardia lamblia; Giardia lamblia trophozoite viability; hit rate 0.15% among 340,000; activity change, % at 7.66 µM, hits read low; in the data active = activity change below about -80%; inconclusive = between about -30% and that limit;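 note: parasites exposed to compound for two days anaerobically before the ATP read; % is set by controls: 0 for no effect and ±100 for the full control effect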
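Giardia trophozoites, 100 cells per well, were exposed to compounds for 48 hrs at 37 deg C under anaerobic conditions; viability was then read as ATP content by bioluminescence after 15-30 min at room temperature.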
A549 tox-1: A549 cytotoxicity, counter-screen for Nrf2 inhibitors; AID 504648; A549 ARE-Fluc cells, CellTiter-Fluor viability, 18-24 h; hit rate 0.16% among 390,000; Potency, µM (highest dose often 46 µM), for inactives: at the top dose activity change, negative = cytotoxicity, hits mostly inhibitors; note: potency is the fitted concentration of half-maximal effect; % is set by controls: 0 for no effect and ±100 for the full control effect
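A549 ARE_Fluc cells in 5% FBS OPTI-MEM were exposed to compounds in concentration-response for 18-24 h at 37 deg C. Viability was read by CellTiter-Fluor fluorescence (Ex 405/Em 525) after 30 min, before the luciferase read.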
Anesthetic bind: candidate novel general anesthetic via apoferritin binding; AID 485281; apoferritin/1-aminoanthracene competitive binding, fluorescence; hit rate 0.074% among 350,000; P02791; Potency, µM (highest dose often 77.5 µM), inactives show at the top dose activity change, negative = displacement, hits mostly inhibitors; note: potency is the fitted concentration of half-maximal effect; % is set by controls: 0 for no effect and ±100 for the full control effect; nearly all actives have a fitted effect of over 20% in size
Target sequence (P02791 2-175 limits assumed): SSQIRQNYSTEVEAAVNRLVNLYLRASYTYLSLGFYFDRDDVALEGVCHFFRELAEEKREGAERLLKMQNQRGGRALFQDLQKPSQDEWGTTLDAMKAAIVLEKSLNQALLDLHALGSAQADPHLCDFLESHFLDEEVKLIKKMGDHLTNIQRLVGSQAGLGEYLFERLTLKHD
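Steps: apoferritin (10 uM) was premixed with half-saturated 1-AMA in PBS, compounds were pin-transferred, plates stood 10 min at room temperature, fluorescence was read at 380/535 nm, and curves were fitted with a Hill equation.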
Nrf2 block: Nrf2 pathway inhibition; A549 ARE-Fluc reporter, luciferase luminescence, 18-24 h; Potency, µM (top dose mostly 46 µM), without a hit: top-dose activity change, negative = inhibition, actives largely listed as inhibitors; hit rate 2.1% among 360,000; note: potency is the fitted concentration of half-maximal effect; % is set by controls: 0 for no effect and ±100 for the full control effect; nearly all actives have a fitted effect of over 60% in size
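Reporter: ARE-Fluc in A549. Exposure: 18-24 h, 37 °C, 5% CO2, 5% FBS OPTI-MEM. Readouts: fluorescent cytotoxicity (CellTiter-Fluor), then luminescent Nrf2 signal after BugLite.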
IDH1 R132H inh: blocks human mutant IDH1 R132H enzyme; Potency, µM (highest dose often 76.6 µM), for the others: top-dose activity change, negative = inhibition, most hits filed as inhibitors; hit rate 0.093% among 390,000; IDH1-R132H enzyme, NADPH consumption, diaphorase/resazurin fluorescence; O75874; note: potency is the fitted concentration of half-maximal effect; % is set by controls: 0 for no effect and ±100 for the full control effect; nearly all actives have a fitted effect of over 65% in size
Target sequence (O75874 whole entry R132H, stated change not applied): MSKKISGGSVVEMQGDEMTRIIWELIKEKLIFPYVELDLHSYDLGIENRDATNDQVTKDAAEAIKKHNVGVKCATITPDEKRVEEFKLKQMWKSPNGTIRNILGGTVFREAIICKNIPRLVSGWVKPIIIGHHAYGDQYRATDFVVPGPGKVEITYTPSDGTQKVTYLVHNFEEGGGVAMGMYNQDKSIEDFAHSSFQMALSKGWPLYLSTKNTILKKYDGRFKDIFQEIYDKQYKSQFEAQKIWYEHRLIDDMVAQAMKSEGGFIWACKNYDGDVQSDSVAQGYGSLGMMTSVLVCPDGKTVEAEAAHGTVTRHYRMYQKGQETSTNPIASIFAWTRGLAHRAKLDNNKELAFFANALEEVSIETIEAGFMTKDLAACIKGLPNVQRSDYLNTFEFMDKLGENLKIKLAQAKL
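IDH1-R132H (0.5 ug/mL) preincubated 30 min with compound, then NADPH (0.016 mM) and alpha-KG (2 mM) added; 80 min at RT, pH 7.5. Remaining NADPH coupled via diaphorase/resazurin to fluorescence (540/590 nm); concentration-response curves normalized to no-enzyme control.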
FLuc enzyme inh: firefly luciferase inhibition, Nrf2 hit validation. purified firefly luciferase, luminescence inhibition. shares compounds with Nrf2 block. Potency, µM (highest dose often 57.5 µM), for inactives: top-dose activity change, negative = inhibition, actives largely listed as inhibitors. AID 720522. hit rate 4% among 1,400; note: potency is the fitted concentration of half-maximal effect; % is set by controls: 0 for no effect and ±100 for the full control effect; nearly all actives have a fitted effect of over 65% in size
A549 tox-2: toxic to A549 ARE-Fluc cells in Nrf2 counterscreen; shares compounds with Nrf2 block; A549 ARE-Fluc cells, cytotoxicity counterscreen; Potency, µM (doses to about 46.1 µM), without a hit: at the highest dose activity change, negative = cytotoxicity, actives largely listed as inhibitors; hit rate 2% among 1,400;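 note: potency is the fitted concentration of half-maximal effect; cells exposed to compounds for 18 to 24 hours; % is set by controls: 0 for no effect and ±100 for the full control effect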
ARE-Fluc inh: reduces Nrf2 ARE reporter signal in A549 cells | A549 ARE-firefly luciferase reporter, luminescence | hit rate 74% among 1,400 | shares compounds with Nrf2 block | Potency, µM (doses to about 46.1 µM), for inactives: at the top dose activity change, negative = inhibition, most hits filed as inhibitors | AID 720524; note: potency is the fitted concentration of half-maximal effect; % is set by controls: 0 for no effect and ±100 for the full control effect; nearly all actives have a fitted effect of over 65% in size
Active calls of the source: *; ? = inconclusive; . = no result shown; [ ] = another dose, or the depositor's remark. Sampled rows, rich in hits. Any-hit rate of the full collection: about 2.3%. Unless noted, calls come from the whole dose curve; as a rule, active = well fitted curve in the direction sought with a large enough effect; inconclusive = small, poorly fitted or top-dose-only effect, or another doubt; inactive = no such curve, though single readings can be large; an effect the other way counts as inactive or inconclusive.

SMILES | Nrf2 ARE act | Giardia killer | A549 tox-1 | Anesthetic bind | Nrf2 block | IDH1 R132H inh | FLuc enzyme inh | A549 tox-2 | ARE-Fluc inh
CN(C)c1ccc(CNc2ncnc3sccc23)cc1 | 7% | -18 | -5% | 9% | 4.6µM* | -1% | -3% | -27% | 12µM*
O=C(Nc1cccc(C(F)(F)F)c1)c1cc(-c2ccc3c(c2)OCCO3)on1 | 3% | . | -6% | -19% | ? | -4% | . | . | .
C[C@H]1CCC/C=C/[C@@H]2C[C@H](O)C[C@H]2[C@H](O)[C@H](S(=O)c2ccc(O)cc2)CC(=O)O1 (stereo partly specified) | 0% | -12 | ? | . | 0.26µM* | 19% | 1% | ? | 0.52µM*
Cc1ccc(CN(Cc2ccco2)C(=O)c2oc3c(C)c(C)ccc3c2C)cc1 | ? | . | ? | -1% | -5% | 12% | . | . | .
COc1ccc(S(=O)(=O)c2c(Nc3ccc(F)cc3)sc(C(=O)c3ccc4c(c3)OCO4)c2N)cc1 | -1% | . | -2% | 54% | . | 0% | . | . | .
CCOc1cc(/C=C/c2ccc3cccc([N+](=O)[O-])c3n2)ccc1OCC(=O)N(C)C | 19% | -19 | -8% | ? | ? | 7% | . | . | .
O=S(=O)(c1ccc(Cl)cc1)N1CCN(c2nc(-c3cccc(Br)c3)nc3ccccc23)CC1 | . | 3 | 0% | . | 4% | . | . | . | .
CC(C)CCn1c(SC(C)C#N)nc2ccccc2c1=O (stereo unspecified) | . | 25 | 6% | . | -26% | . | . | . | .
CCOc1cc(/C=C(\C#N)C(=O)Nc2ccccc2C(=O)O)ccc1OC(=O)c1ccc(C)cc1 | 5% | -13 | -2% | -4% | 2.1µM* | 4% | ? | -1% | 4.6µM*
CSc1ccc(CN(C)C(=O)c2cccc(S(=O)(=O)N3CCN(Cc4ccccc4)CC3)c2)cc1 | 0% | 4 | -16% | . | 5.8µM* | 3% | 1% | 13% | ?
O=C(N=Nc1c(O)[nH]c2ccccc12)c1ccc(CN2CCOCC2)cc1 | 0% | 1 | -3% | -7% | ? | -1% | . | . | .
Cc1cc2nc(-c3cccnc3SCC(=O)NC(C)C)[nH]c2cc1C | 7% | -15 | -5% | -6% | 4% | 2% | . | . | .
O=C(Nc1nc(-c2ccc(S(=O)(=O)N3CCOCC3)cc2)cs1)c1ccccc1 | 5% | -19 | -17% | -18% | 4.6µM* | 5% | ? | 3% | .
O=C(OCC#CCSc1nnc(-c2cccc3ccccc23)o1)c1sc(Cl)c(Cl)c1Cl | . | . | 0% | . | 26% | . | . | . | .
COc1cccc(C(=O)N(Cc2ccccc2)Cc2cc3cc4c(cc3[nH]c2=O)OCCO4)c1 | 0% | 9 | -18% | -6% | 2.6µM* | -7% | -4% | -23% | ?
CCC1CCCCN1C(=O)c1cc(COc2ccc3ncccc3c2)on1 (stereo unspecified) | 3% | 16 | ? | ? | 2.1µM* | 5% | 0% | -7% | .
COc1ccc(-c2nc(NC(C)=O)sc2-c2ccc(OC)cc2)cc1 | 1% | -4 | 3% | -10% | 1% | 0% | . | . | .
CN(Cc1cnc2nc(N)nc(N)c2n1)c1ccc(C(=O)NC(CCC(=O)O)C(=O)O)c2ccccc12 (stereo unspecified) | 0% | -2 | -23% | . | 0.041µM* | 5% | -20% | -18% | 0.033µM*
CC1CC2C(C(O)CC3(C)C2CCC3(O)C(=O)CO)C2(C)C=CC(=O)C=C12 (stereo unspecified) | 0% | -1 | -5% | . | 0.046µM* | -3% | -1% | -14% | 0.041µM*
O=C(CC(c1cccs1)N1Cc2ccccc2C1=O)Nc1ccc(F)cc1 (stereo unspecified) | -1% | . | -15% | -5% | ? | 11% | . | . | .
CC1(C)COCN1S(=O)(=O)c1ccc(C(=O)Nc2nnc(-c3ccc(Cl)s3)o2)cc1 | -1% | 4 | ? | -11% | 6.3µM* | 4% | -15% | ? | 5.2µM*
CCOC(=O)c1c(NC(=O)/C=C/C(=O)O)sc(C)c1-c1ccc(F)cc1 | ? | 0 | -5% | ? | ? | ? | . | . | .
CC[n+]1ccc(/C=C/c2c[nH]c3ccccc23)cc1 | 5% | 11 | ? | 40% | 1.3µM* | 4% | -1% | ? | 4.6µM*
O=C(C(=NNc1ccccc1)C(=S)Nc1ccccc1)c1ccccc1 | -1% | . | . | . | . | . | . | . | .
Cc1cc(C)c(OC2(c3ccccc3)OC(=O)c3ccccc32)c(C)c1 (stereo unspecified) | 0% | 1 | -18% | ? | 9.2µM* | 4% | 1% | 8% | -3%

Assay outcomes as filed in PubChem.
